Source: PubChem BioAssay
The list is not random: actives were taken first. Their share in the collection is about 3.1%.
BRCA1 expr act – increases BRCA1 expression. MCF7-BRCA1-FFLuc reporter, luminescence, 48 h; response scale: scaled: vehicle 0%, 10 µM genistein 100%. Potency, µM (top dose mostly 46.1 µM), usual class: activators. hit rate 1.1% among 380,000. AID 624202; note: nearly all actives have a fitted effect of over 80% in size
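MCF7-BRCA1-FFLuc, 2000 cells/well; 2 h attach, 37 °C/5% CO2; compound 48 h; luciferase substrate 15 min; luminescence end-point. Norm. to genistein 10 microM max activation and DMSO; concentration-response curves fitted.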
ELG1 repair inh – blocks ELG1-dependent DNA repair in HEK293T cells; HEK293T ELG1-luciferase reporter, luminescence, 16 h; DNA damage induced by 5-fluorouridine; Potency, µM (doses to about 46.1 µM), most hits filed as inhibitors; hit rate 2.3% among 330,000; AID 504467; note: nearly all actives have a fitted effect of over 55% in size
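Quantitative HTS, concentration-response format. 2,000 cells/well co-treated with 5-fluorouridine and compound, 16 hr in 5% CO2 at 37 °C; ONE-Glo luminescence read after 30 min.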
IL2 activator – IL-2 activation; hit rate 0.065% among 360,000; activation, % (series mostly up to about 46 µM); IL-2 activation reporter assay, cell-based qHTS; stimulated with anti-CD3/CD4/CD28 beads; in transgenic mouse T cells; in the data active = activation above about 50%; inconclusive = mostly about 30% to 49%
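EGFP and DsRed fluorescence is measured by plate cytometry in unstimulated transgenic mouse T cells exposed to compound for 60 minutes, then stimulated 18 hours at 37 degrees C with anti-CD3/anti-CD4 beads plus anti-CD28.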
Nrf2 ARE act – activators of Nrf2 (ARE) signaling; AREc32 ARE-luciferase reporter (MCF7-derived line), luminescence, 24 h; Potency, µM (doses to about 46.1 µM), hits mostly activators; hit rate 0.31% among 410,000; AID 624171; note: nearly all actives have a fitted effect of over 65% in size
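Each well held 1000 AREc32 cells, which were incubated with compound for 24 hr at 37 deg C after overnight attachment, and ARE reporter activity was quantified by firefly luciferase luminescence.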
Large screens that a line does not name were inactive. Unless noted, calls come from the whole dose curve; as a rule, active = well fitted curve in the direction sought with a large enough effect; inconclusive = small, poorly fitted or top-dose-only effect, or another doubt; inactive = no such curve, though single readings can be large; an effect the other way counts as inactive or inconclusive.

O=c1c(Br)c(N2CCOCC2)cnn1-c1ccccc1	BRCA1 expr act 13µM, ELG1 repair inh inconclusive
CCOc1ccc(/C=C/c2ccnc3ccccc23)cc1OCC	none (no result: ELG1 repair inh, IL2 activator, Nrf2 ARE act)
Cc1csc2nc3cc(C(N)=O)ccc3c(=O)n12	ELG1 repair inh inconclusive
Clc1ccc(-c2csc(N/N=C/c3ccco3)n2)cc1	ELG1 repair inh inconclusive, Nrf2 ARE act 8.9µM
Cc1ccccc1NC(=S)N/N=C/c1ccc(O)cc1O	ELG1 repair inh inconclusive
COc1ccc(C#Cc2cnc3c(c2)C(=O)N([C@@H](C)CO)C[C@@H](C)[C@@H](CN(C)CC2CCOCC2)O3)cc1	none (no result: ELG1 repair inh)
Cc1ccc(NC(=O)C(=Cc2ccc(C(=O)O)cc2)C(=O)Nc2ccc(C)cc2C)c(C)c1	ELG1 repair inh 16.4µM, Nrf2 ARE act inconclusive
CC1CC1C(=O)OCC(=O)N(C)CC(=O)Nc1ccc(F)cc1 (configuration not stated)	none
Fc1ccc(C2=CC(c3ccco3)n3nnnc3N2)cc1 (configuration not stated)	Nrf2 ARE act 12.6µM
Cc1cc(C)c(NC(=O)c2ccc(S(=O)(=O)N(C)C)cc2)c(C)n1	none
Cn1c(NCc2ccco2)nc2c1c(=O)n(Cc1ccc(Br)cc1)c(=O)n2C	ELG1 repair inh 18µM
O=C(NC1CCCC1)c1cc(-c2cccc(Cl)c2)on1	BRCA1 expr act inconclusive, ELG1 repair inh inconclusive, Nrf2 ARE act inconclusive
CC1CC(=O)N(CC(=O)Nc2ccc(OC(F)(F)F)cc2)c2ccccc2S1 (configuration not stated)	none (no result: ELG1 repair inh, IL2 activator)
COc1ccc(Oc2nccc(-c3ccc(F)cc3)c2C#N)cc1	ELG1 repair inh inconclusive
CN1CCN(/N=C/c2ccc(N(c3ccccc3)c3ccccc3)cc2)CC1	ELG1 repair inh inconclusive
Cc1cccc(NC(=O)C2CCCN(S(=O)(=O)c3ccc4c(c3)oc(=O)n4C)C2)c1C (configuration not stated)	none (no result: ELG1 repair inh, IL2 activator)
CCOC(=O)c1c(C)n(C)c2ccc(OCC(O)Cn3nc(C)cc3C)cc12 (configuration not stated)	ELG1 repair inh 21µM
Cc1ccc(S(=O)(=O)N2CCOCC2)cc1C(=O)OCC(=O)Nc1ccc2c(c1)OCO2	none (no result: ELG1 repair inh)
C[C@@H]1O[C@H](CCc2cccc(Cl)c2)CC2=C1C(=O)OC(C)(C)O2	none (no result: ELG1 repair inh)
Cc1ccccc1NC(=O)c1ccc(Nc2c([N+](=O)[O-])cc([N+](=O)[O-])c3ccccc23)cc1	ELG1 repair inh 18µM
O=C(O)CSc1cc(NS(=O)(=O)c2ccc(Br)cc2)c2ccccc2c1O	ELG1 repair inh 15µM
CCOC(=O)c1ccc2ncc(C(=O)OCC)c(Nc3ccc(N4CCOCC4)cc3)c2c1	ELG1 repair inh 10.3µM
Cc1nc2ccc(NC(=O)CCC3CCCC3)cc2s1	BRCA1 expr act 11µM, ELG1 repair inh inconclusive
CC(=O)Nc1cccc(-c2ccnc3c2CC(C)(C(=O)NCc2ccc(F)c(F)c2)O3)c1 (configuration not stated)	none (no result: ELG1 repair inh)
COc1ccc(Oc2nc(-c3ccccn3)nc3ccccc23)cc1	ELG1 repair inh 9.2µM
Cc1ccc(NC(=O)c2cc(C(=O)c3cc(Cl)ccc3O)cn(-c3ccc(C)cc3)c2=O)cc1	ELG1 repair inh 26µM
Cc1nc(N2CCN(Cc3ccc4c(c3)OCO4)CC2)c2oc3ccccc3c2n1	none (no result: ELG1 repair inh)
Cc1ccc([N+](=O)[O-])c2cccnc12	none
O=[N+]([O-])c1cc(O)c2ncccc2c1	ELG1 repair inh 2.59µM, Nrf2 ARE act inconclusive
CSc1nc(-c2ccccc2)nn1S(=O)(=O)c1ccccc1	ELG1 repair inh inconclusive
COc1ccc(CN2CCN(C(=O)c3ccc(S(=O)(=O)N4CCCCCC4)cc3)CC2)cc1F	ELG1 repair inh 6.51µM
COc1cccc(-c2nnc(-c3ccc(C(F)(F)F)cc3)o2)c1	BRCA1 expr act 13µM, ELG1 repair inh inconclusive
COc1ccc(-c2nc(SC)n(S(=O)(=O)c3ccccc3)n2)cc1	BRCA1 expr act 10µM, ELG1 repair inh inconclusive
CCOc1ccc(CNC(=O)c2cnc3sc(N4CCC(C)CC4)nn3c2=O)cc1OC	none (no result: BRCA1 expr act, ELG1 repair inh, IL2 activator)
CC(=O)c1ccc(NC(=O)c2cccc(S(=O)(=O)N3CCN(C)CC3)c2)cc1	BRCA1 expr act 11µM, ELG1 repair inh inconclusive
O=[N+]([O-])c1cc(/C=N/O)ccc1Oc1ccccc1Cl	BRCA1 expr act 7.1µM
N#C/C(=C/c1ccc(N2CCOCC2)o1)c1ccc(Cl)cc1	ELG1 repair inh inconclusive, Nrf2 ARE act 12.6µM
CN1/C(=C/c2cccc[n+]2CCO)Sc2ccccc21	none
CN(c1ccccc1)c1nc(N)c([N+](=O)[O-])c(N2CCCCC2)n1	none
Cc1ccc(C(=O)Cc2cc3ccccc3oc2=O)c(C)c1	BRCA1 expr act 4µM, ELG1 repair inh inconclusive
Cc1ccc(CNC(=O)CN(c2cc(C)cc(C)c2)S(=O)(=O)c2c(C)noc2C)cc1	none (no result: ELG1 repair inh, IL2 activator)
CC(=O)c1ccc(N2CCN(C(=O)c3cc(S(=O)(=O)N4CCCCCC4)cn3C)CC2)cc1	none (no result: ELG1 repair inh, IL2 activator)
Cc1ccc2c(c1)C(c1ccccc1)N(C(=O)c1ccccc1)CC(=O)N2 (configuration not stated)	none
COc1ccc(C(=O)Cc2cc3ccccc3oc2=O)cc1	BRCA1 expr act 4.5µM, ELG1 repair inh inconclusive
Cc1cc(-c2nc(-c3ccc(C(C)(C)C)cc3)no2)no1	BRCA1 expr act 7.08µM, ELG1 repair inh inconclusive
Cc1cc(C)cc(NC(=O)CSc2nnc(-c3ccccc3C)o2)c1	BRCA1 expr act inconclusive
O=C(Cc1ccccc1)Nc1ccc(NC(=O)C2CCCCC2)nc1	ELG1 repair inh 5.17µM
O=C(Nc1ccc([N+](=O)[O-])cc1NC(=O)c1ccccc1)c1ccccc1	none (no result: ELG1 repair inh)
COc1ccc(Cl)cc1NC(=O)CCc1c(C)nc2c(c1C)c(=O)n(C)c(=O)n2C	none (no result: ELG1 repair inh, IL2 activator)
CC(C)(C)c1ccc(C(=O)NNc2ncnc3c2cnn3-c2ccccc2)cc1	none (no result: BRCA1 expr act, ELG1 repair inh, IL2 activator)
O=C(c1cnn2c(C(F)(F)F)cc(-c3cccs3)nc12)N1CCOCC1	ELG1 repair inh inconclusive
c1ccc(-c2ccc3ccccc3n2)cc1	BRCA1 expr act 11µM, Nrf2 ARE act inconclusive (no result: ELG1 repair inh)
Cn1c(=O)c2sccc2n2c(CCC(=O)Nc3ccc(F)cc3)nnc12	none (no result: BRCA1 expr act, ELG1 repair inh, IL2 activator)
NC(=O)Cc1nc(-c2ccc([N+](=O)[O-])cc2)cs1	ELG1 repair inh 18.3µM
C=CCN=C1S/C(=C\N(C)C)C(=O)N1S(=O)(=O)c1ccc(C)cc1	ELG1 repair inh 2.1µM
CCN(CC)C(=O)c1ccc(-c2nnc(Nc3cccc(O)c3)c3ccccc23)cc1	ELG1 repair inh inconclusive
O=C1C(=Cc2cccs2)Oc2ccccc21	Nrf2 ARE act 11µM (no result: ELG1 repair inh)
CCc1nn(-c2ccccc2)c2nc(-c3cccc(OC)c3)c3cc(OC)c(OC)cc3c12	none (no result: BRCA1 expr act, ELG1 repair inh, IL2 activator)
Cc1cccc(-c2nc3c4c(-c5ccccc5)c(-c5ccccc5)oc4ncn3n2)c1	none (no result: ELG1 repair inh, IL2 activator)
Cc1ccc(S(=O)(=O)Cn2nnnc2C(C(C)C)N2CCN(c3nc4ccccc4s3)CC2)cc1 (configuration not stated)	ELG1 repair inh 18.4µM
